# Data from PubChem BioAssay AID540321 (Johns Hopkins Ion Channel Center, 2011).
# Activity calls are given as the source filed them.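 How the source made its calls: active means Inhibition of the Kir2.1 potassium channel over 30% at some tested dose, plus a fitted dose response curve; inactive means no Kir2.1 inhibition at any dose, or no curve fitted.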
# Molecular target: Inward rectifier potassium channel 2 (Mus musculus) (UniProt P35561)
# Test: off-target blockade of inward rectifier Kir2.1 – cell-based, FluxOR thallium flux, CRC round 2, selectivity assay for KCNK9 inhibitor project, SAR follow-up (AID 540321)
# Chain of Inward rectifier potassium channel 2 (Mus musculus) (P35561 whole entry, looked up): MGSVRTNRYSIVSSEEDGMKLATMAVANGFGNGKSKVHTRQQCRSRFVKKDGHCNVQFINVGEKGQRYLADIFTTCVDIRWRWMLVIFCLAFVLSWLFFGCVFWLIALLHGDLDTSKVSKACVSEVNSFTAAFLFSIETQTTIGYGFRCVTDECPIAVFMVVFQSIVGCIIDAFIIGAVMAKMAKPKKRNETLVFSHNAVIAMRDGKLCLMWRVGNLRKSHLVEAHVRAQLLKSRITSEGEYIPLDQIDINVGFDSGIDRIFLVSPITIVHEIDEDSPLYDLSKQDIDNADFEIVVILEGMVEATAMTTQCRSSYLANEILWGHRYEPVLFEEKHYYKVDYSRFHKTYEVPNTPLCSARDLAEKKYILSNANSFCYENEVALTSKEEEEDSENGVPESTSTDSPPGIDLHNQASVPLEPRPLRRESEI
row,SMILES,outcome
1,COc1ccc(C(=O)Nc2cccc(NC(=O)c3cccc(C)c3)c2)cc1,inactive
2,COc1ccccc1NC(=O)c1cccc(NC(=O)c2ccccc2OC)c1,inactive
3,O=C(Nc1cccc(NC(=O)c2ccccc2)c1)c1ccccc1,inactive
4,S=c1[nH]nc(-c2ccco2)n1CC1CCCCC1,inactive
5,COc1cccc(-c2n[nH]c(=S)n2C(C)C2CC3CCC2C3)c1 (stereo unspecified),inactive
6,COc1cccc(C(=O)Nc2cccc(NC(=O)c3ccccc3)c2)c1,inactive
7,CC(C1CC2CCC1C2)n1c(-c2ccccc2)n[nH]c1=S (stereo unspecified),inactive
8,CCOc1ccccc1NC(=O)c1cccc(NC(=O)c2ccc(C(F)(F)F)cc2)c1,inactive
9,Cc1cccc(C(=O)Nc2cccc(NC(=O)c3ccccc3C)c2)c1,inactive
10,O=C(Nc1cccc(NC(=O)c2ccc(F)cc2)c1)c1ccccc1,inactive
11,CC(C1CC2CCC1C2)n1c(-c2ccoc2)n[nH]c1=S (stereo unspecified),inactive
12,Cc1cccc(C(=O)Nc2cccc(NC(=O)c3ccccc3Cl)c2)c1,inactive
13,COc1ccccc1NC(=O)c1cccc(NC(=O)C2CCCC2)c1,inactive
14,Cc1cccc(-c2n[nH]c(=S)n2C(C)C2CC3CCC2C3)c1 (stereo unspecified),inactive
15,CCOc1ccccc1C(=O)Nc1cccc(NC(=O)C2CCCC2)c1,inactive
16,Cc1cccc(S(=O)(=O)Nc2cccc(NC(=O)c3ccccc3)c2)c1,inactive
